# Activity calls are given as the source filed them.
# Key:
# [1] = optical density shifts of acrAB sulA E. coli – strain DRC41, OD650, 48 h, E. coli filamentation inducer project, primary screen (AID 1152); conditions: higher = more signal, called active from +8 up or from −8 down;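 note: E. coli MC1000 strain DRC41 lacking acrAB efflux pump and sulA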
# [2] = probe aLefty1 binding on compound microarray – biochemical, small-molecule microarray, 635/667 nm fluorescence, primary screen (AID 1153); conditions: higher = more signal;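 note: score merges spot fluorescence with signal-to-noise ratio from the scanned slide images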
# [3] = plasmodial surface anion channel blockers, osmotic lysis – cell-based, P. falciparum Indochina, OD700, 1 h, primary screen (AID 1154); conditions: P. falciparum Indochina infected RBC osmotic lysis, higher = more signal, called active from +8 up or from −8 down
# [4] = plasmodial surface anion channel blockers, osmotic lysis – cell-based, P. falciparum Indochina, OD700, 2 h, primary screen (AID 1155);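 note: lysis reports solute entry through the parasite surface anion channel PSAC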; conditions: P. falciparum Indochina infected erythrocytes, higher = more signal, called active from +8 up or from −8 down
# [5] = changes in parasitized red cell lysis, either direction – P. falciparum Indochina, OD700, 3 h, PSAC antagonist project, primary screen (AID 1156); conditions: P. falciparum-infected erythrocytes, osmotic lysis, higher = more signal, called active from +8 up or from −8 down
# [6] = plasmodial surface anion channel blockers, osmotic lysis – cell-based, P. falciparum Indochina, OD700, 18 h, primary screen (AID 1157); conditions: P. falciparum Indochina infected erythrocytes, osmotic lysis OD700, 18 h; higher = more signal, called active from +8 up or from −8 down
# [7] = S6 kinase pathway phospho-S6 level changes – cell-based, A549, cytoblot, luminescence, serum-stimulated, primary screen (AID 1158); conditions: 5 h, higher = more signal;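 note: serum-stimulated A549 lung adenocarcinoma cells; signal is phosphorylated S6 detected by cytoblot immunostaining with HRP secondary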
# [8] = target: NADPH oxidase 2 (Homo sapiens) (UniProt P04839); experiment: compounds shifting NOX2 Amplex Red fluorescence – cell-based, HEK293-NOX2, PMA-stimulated, NOX inhibitor project, primary screen (AID 1159); conditions: 45 min, higher = more signal, called active from +8 up or from −8 down; note: test concentration not given here
# [9] = target: NADPH oxidase 4 (Homo sapiens) (UniProt Q9NPH5); experiment: compounds shifting NOX4 Amplex Red fluorescence – cell-based, HEK293-NOX4, tetracycline-induced, NOX inhibitor project, primary screen (AID 1160); conditions: HEK293-NOX4, Amplex Red H2O2 fluorescence, 45 min; higher = more signal, called active from +8 up or from −8 down
# [10] = target: NADPH oxidase 5 (Homo sapiens) (UniProt Q96PH1); experiment: compounds shifting NOX5 Amplex Red fluorescence – cell-based, HEK293-NOX5, NOX inhibitor project, primary screen (AID 1161); conditions: HEK293-NOX5, ionomycin, 45 min, higher = more signal
# [11] = compound effects on lung adenocarcinoma cell viability – A549, calcein-AM fluorescence, 48 h, basal, profiling panel (AID 1162); conditions: higher = more signal; note: test concentration not given here
# [12] = compound effects on differentiated 3T3-L1 adipocyte viability – cell-based, 3T3-L1 adipocytes, calcein-AM fluorescence, 48 h, basal, profiling panel (AID 1163); conditions: 3T3-L1 adipocytes viability, higher = more signal; note: test concentration not given here
# [13] = compound effects on hepatocellular carcinoma cell viability – HepG2, calcein-AM fluorescence, 48 h, basal, profiling panel (AID 1164); conditions: higher = more signal; note: test concentration not given here
# [14] = compound effects on multiple myeloma cell viability – MM1S, calcein-AM fluorescence, 48 h, basal, profiling panel (AID 1165); conditions: higher = more signal; note: test concentration not given here
# [15] = calcein-AM signal in unstimulated myeloma cells – cell-based, calcein-AM fluorescence, 48 h, PK04 Diversity Set, profiling panel (AID 1166); conditions: RPMI8226 myeloma viability, higher = more signal;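 note: cells grown under basal conditions without added stimulus; test concentration not given here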
# [16] = JC-1 mitochondrial signal, unstimulated HepG2 cells – cell-based, JC-1 fluorescence, 24 h, 100 nL compound, profiling panel (AID 1167); conditions: HepG2 mitochondrial potential, higher = more signal; note: test concentration not given here
# [17] = JC-1 mitochondrial signal, unstimulated adipocytes – cell-based, JC-1 fluorescence, 3T3-L1 adipocytes, 24 h, 100 nL compound, profiling panel (AID 1168); conditions: JC-1 mitochondrial fluorescence, higher = more signal, called active from +8 up or from −8 down; note: test concentration not given here
# [18] = JC-1 mitochondrial signal, unstimulated myeloma cells – cell-based, JC-1 fluorescence, RPMI8226, 24 h, 100 nL compound, profiling panel (AID 1169); conditions: JC-1 mitochondrial potential fluorescence, higher = more signal; note: test concentration not given here
# [19] = JC-1 mitochondrial signal, unstimulated MM1S myeloma – cell-based, JC-1 fluorescence, 24 h, 100 nL compound, profiling panel (AID 1170); conditions: MM1S mitochondrial potential, higher = more signal; note: test concentration not given here
# [20] = resazurin metabolic signal in A549 cells – cell-based, resazurin fluorescence, 24 h, PK04 Diversity Set, profiling panel (AID 1171); conditions: A549 viability, higher = more signal, called active from +8 up or from −8 down; note: test concentration not given here
# NADPH oxidase 5 (Homo sapiens), sequence (Q96PH1 whole entry, looked up): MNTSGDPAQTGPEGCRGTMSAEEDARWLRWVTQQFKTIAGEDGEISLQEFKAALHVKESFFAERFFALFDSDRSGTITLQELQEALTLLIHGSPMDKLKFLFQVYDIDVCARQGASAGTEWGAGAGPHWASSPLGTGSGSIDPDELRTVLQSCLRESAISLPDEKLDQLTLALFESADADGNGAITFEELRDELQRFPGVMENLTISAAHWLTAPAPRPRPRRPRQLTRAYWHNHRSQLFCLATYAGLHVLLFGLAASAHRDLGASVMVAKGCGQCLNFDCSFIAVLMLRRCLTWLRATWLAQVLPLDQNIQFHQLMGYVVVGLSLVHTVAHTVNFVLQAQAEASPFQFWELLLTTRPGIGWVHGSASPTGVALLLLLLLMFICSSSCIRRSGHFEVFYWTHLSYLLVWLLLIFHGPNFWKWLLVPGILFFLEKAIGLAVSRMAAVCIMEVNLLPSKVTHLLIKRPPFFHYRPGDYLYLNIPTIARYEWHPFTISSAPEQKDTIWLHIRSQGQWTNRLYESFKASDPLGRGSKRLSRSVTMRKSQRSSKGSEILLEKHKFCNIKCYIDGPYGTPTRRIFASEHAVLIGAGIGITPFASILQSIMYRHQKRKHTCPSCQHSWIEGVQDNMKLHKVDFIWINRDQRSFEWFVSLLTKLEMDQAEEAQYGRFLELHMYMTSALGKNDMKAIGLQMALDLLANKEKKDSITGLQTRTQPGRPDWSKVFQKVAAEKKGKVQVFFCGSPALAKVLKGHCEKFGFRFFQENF
# NADPH oxidase 4 (Homo sapiens), sequence (Q9NPH5 whole entry, looked up): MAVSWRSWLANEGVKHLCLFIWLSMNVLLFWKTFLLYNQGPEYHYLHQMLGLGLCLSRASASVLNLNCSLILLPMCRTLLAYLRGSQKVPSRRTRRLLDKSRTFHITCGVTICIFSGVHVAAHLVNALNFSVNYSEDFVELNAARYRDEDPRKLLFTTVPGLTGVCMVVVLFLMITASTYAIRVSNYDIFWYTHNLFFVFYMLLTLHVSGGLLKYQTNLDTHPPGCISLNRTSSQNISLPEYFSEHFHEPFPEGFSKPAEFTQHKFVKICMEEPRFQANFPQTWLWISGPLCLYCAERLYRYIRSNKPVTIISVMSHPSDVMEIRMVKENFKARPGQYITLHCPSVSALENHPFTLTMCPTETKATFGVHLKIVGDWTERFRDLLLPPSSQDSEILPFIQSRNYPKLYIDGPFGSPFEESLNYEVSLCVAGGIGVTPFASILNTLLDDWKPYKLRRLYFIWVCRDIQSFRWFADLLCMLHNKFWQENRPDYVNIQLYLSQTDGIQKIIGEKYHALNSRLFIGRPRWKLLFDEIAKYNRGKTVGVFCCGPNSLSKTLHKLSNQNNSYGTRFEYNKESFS
# NADPH oxidase 2 (Homo sapiens), sequence (P04839 whole entry, looked up): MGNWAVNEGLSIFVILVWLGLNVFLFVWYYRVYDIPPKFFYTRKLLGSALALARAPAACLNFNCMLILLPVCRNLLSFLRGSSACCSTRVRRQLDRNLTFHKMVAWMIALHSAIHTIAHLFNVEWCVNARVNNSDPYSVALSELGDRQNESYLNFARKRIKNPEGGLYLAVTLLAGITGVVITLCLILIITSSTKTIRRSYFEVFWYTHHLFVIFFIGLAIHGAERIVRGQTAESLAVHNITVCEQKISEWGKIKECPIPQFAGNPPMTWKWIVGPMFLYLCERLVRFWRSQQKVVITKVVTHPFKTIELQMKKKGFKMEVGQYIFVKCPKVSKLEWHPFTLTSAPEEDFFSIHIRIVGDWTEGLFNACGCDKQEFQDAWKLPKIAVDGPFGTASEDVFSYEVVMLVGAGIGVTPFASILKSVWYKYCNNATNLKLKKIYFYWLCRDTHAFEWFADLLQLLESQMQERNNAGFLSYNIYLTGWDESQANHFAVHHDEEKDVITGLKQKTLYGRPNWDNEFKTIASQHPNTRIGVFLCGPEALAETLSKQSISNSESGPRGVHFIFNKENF
SMILES,z-score [1],composite z-score [2],z-score [3],z-score [4],z-score [5],z-score [6],z-score [7],z-score [8],z-score [9],z-score [10],z-score [11],z-score [12],z-score [13],z-score [14],z-score [15],z-score [16],z-score [17],z-score [18],z-score [19],z-score [20]
CC1CC/C=C\[C@H]2OC34C=CCN(CCN5CCOCC5)C(=O)[C@H]3N(CCCCCCO)C(=O)[C@@H]4C2C(=O)O1 (stereo not given in full),-0.044 (inactive),-0.187,0.592 (inactive),0.267 (inactive),0.215 (inactive),0.182 (inactive),-0.375,0.726 (inactive),-0.0532 (inactive),1.96,0.919,0.24,1.1,1.42,-0.575,0.37,-0.44 (inactive),-0.0357,0.606,-0.116 (inactive)
C=CCNC(=O)[C@@H]1[C@H]2C(=O)O[C@H](c3ccccc3)[C@H](c3ccccc3)N2[C@H](c2ccccc2OCCO)[C@@]12C(=O)N(C(=O)OCCOC)c1ccc(C#CCCO)cc12,-0.288 (inactive),0.209,2.62 (inactive),1.15 (inactive),0.123 (inactive),0.167 (inactive),0.568,1.57 (inactive),1.31 (inactive),0.165,0.614,0.393,1.53,-0.02,-0.615,-0.332,0.507 (inactive),-0.868,-1.46,-0.0256 (inactive)
C=CCC(OC(C)=O)[C@@H]1[C@@H](N(Cc2ccc(-c3cccc(C(F)(F)F)c3)o2)C(=O)c2cccc3ccccc23)c2cc(OCCCO)ccc2N1C(=O)c1ccc2ccccc2n1 (stereo not given in full),-0.855 (inactive),0.007,0.706 (inactive),-0.342 (inactive),1.32 (inactive),0.139 (inactive),0.2,-3.37 (inactive),-1.17 (inactive),-0.606,-0.16,0.953,-0.0619,-0.142,-2.18,2.43,-0.637 (inactive),0.307,0.582,-0.871 (inactive)
COCC(=C=CC[C@@H](O)c1cccc(OCCO)c1)C[C@@H](O)COCc1ccccc1,1.63 (inactive),1.24,8.33 (active),-1.22 (inactive),1.08 (inactive),-2.47 (inactive),1.31,-0.0404 (inactive),-0.268 (inactive),-1.62,1.06,1.08,1.41,1.16,0.34,0.638,0.362 (inactive),0.539,0.532,0.244 (inactive)
COc1ccccc1CN1C(=O)c2ccccc2[C@](Cc2ccccc2I)(C(=O)NCCCN(C)C)[C@@H]1c1ccc(CO)cc1,-6.9 (inactive),-0.275,2.8 (inactive),-0.551 (inactive),-5.31 (inactive),-0.379 (inactive),-2.54,-10.2 (active),-4.81 (inactive),-4.8,-4.38,-0.247,-5.12,-3.81,-4.39,-3.01,1.29 (inactive),-1.03,-2.23,-7.15 (inactive)
CC(C)(C)OC(=O)CC[C@]1(C(=O)N2CCOCC2)N=C(c2ccc(OCCCO)cc2)O[C@H]1c1ccccc1CN=[N+]=[N-],-0.47 (inactive),0.705,13.9 (active),1.71 (inactive),1.05 (inactive),0.421 (inactive),0.705,-1.34 (inactive),0.181 (inactive),-0.476,-0.385,0.0723,0.209,-0.411,-0.563,0.432,-0.0219 (inactive),-0.166,-0.324,0.734 (inactive)
CC(=O)c1ccc(C(O)C2C=CC3C(=O)NC(=O)C3N2Nc2ccc(Cl)cc2Cl)cc1 (stereo not given),-2.32 (inactive),0.0267,2.38 (inactive),0.738 (inactive),1.15 (inactive),1 (inactive),-0.497,-0.826 (inactive),-5.81 (inactive),-3.8,-0.807,-0.458,-1.28,-0.124,-0.344,-0.976,-1.4 (inactive),0.574,0.863,-0.743 (inactive)
C=C(COC)/C(=C/C[C@H](OC(=O)c1ccncc1)c1ccc(OCCO)cc1)c1cc(C(=O)OC)ccc1OC,1.79 (inactive),0.0999,21.4 (active),2.24 (inactive),2.31 (inactive),-1.02 (inactive),0.876,-3.16 (inactive),-1.49 (inactive),-2.53,-0.313,1.7,-0.842,-1.18,-0.443,1.37,-0.4 (inactive),0.368,0.0527,1.29 (inactive)
